Laboratory results published in PubChem BioAssay AID1259313 (Sanford-Burnham Center for Chemical Genomics, 2017).
In all, about 340,000 compounds went through this assay and about 8,500 (2.5%) were called active.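 The calls were made as follows: active = melting temperature shift of at least 10% of the positive control shift, at one fixed dose; inactive = the rest.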 For the sample, actives were picked, then their nearest neighbours and some compounds at random.

Test system: Glutamate receptor ionotropic, NMDA 3A (GRIN3A) ligand-binding domain
Assay: NR3A LBD thermal stabilization by compounds – biophysical, differential scanning fluorimetry, uHTS, primary screen (AID 1259313)
Conditions: at 25 µM, stronger effect = higher value, 0% = protein alone, 100% = glycine-bound protein

Tm shift relative to glycine control, active:
O=C(CSc1nc2ccccc2c(=O)[nH]1)Nc1nc(-c2ccc(Br)cc2)cs1 36.1%
Cc1ccc(NC(=O)Nc2cc(-c3ccccc3)nn2C)cc1Cl 47.8%
COc1ccc(/C=C2/C(=O)OCc3cc(OC)c(OC)cc32)c(OC)c1 24.2%
C=CCNC(=O)c1ccccc1NC(=O)c1ccc(Cl)c(S(=O)(=O)Nc2cccc(C)c2C)c1 16%
COc1ccc(CNC(=O)c2nnn(CC(=O)Nc3cc(C)cc(C)c3)c2N)cc1 29.7%
OCCNc1nc2ccccc2n1-c1ncnc2sc3c(c12)CCC3 19.1%
CC(=O)c1ccc(S(=O)(=O)NC2CC(=O)N(c3ccc4c(c3)OCCO4)C2)cc1 (centres undefined) 15.5%
Cc1cccc(-c2nc(Nc3ccc(O)cc3)c3ccccc3n2)c1 44.7%
Cc1ccc(C(=O)COC(=O)CCN2C(=O)C3C4CC(C(Br)C4Br)C3C2=O)cc1 (centres undefined) 18%
O=C(CSc1ccccc1)Nc1ccc(C(=O)Nc2cccc(O)c2)cc1 29.4%
Cc1cc2nc(-c3ccc(NC(=O)c4cccnc4)cc3)oc2cc1C 24.6%
CCCOc1ccc(NC(=O)CC2C(=O)N(C)C(=S)N2Cc2ccc3c(c2)OCO3)cc1 (centres undefined) 23.2%

Tm shift relative to glycine control, inactive:
Cc1ccc2nsnc2c1NC(=O)c1ccccc1[N+](=O)[O-] -9.29%
O=C(C[C@H]1C[C@H](C(=O)N2CCOCC2)[C@@]2(CCC3CCCC3)c3[nH]c4ccc(Cl)cc4c3CCN2C1=O)NCc1ccco1 3%
CCOc1cc2[nH]c(=S)n(Cc3ccc(C(=O)NCCOC)cc3)c(=O)c2cc1OCC -2.12%
Cc1ccc(-c2nn(-c3ccccc3)cc2C(=O)NCCCN2CCCC2=O)cc1 -0.51%
Cc1cc(Nc2cccc(C)c2C)n2ncnc2n1 1.12%
CC1CCN(C(=O)CN(c2ccc(Oc3ccccc3)cc2)S(C)(=O)=O)CC1 0.83%
Cc1cccc(N(C(=O)c2csnn2)C(C(=O)NCc2ccccc2)c2ccncc2)c1 (centres undefined) -0.09%
O=C(c1cc(-c2cccc(O)c2)on1)N1CCc2ccccc2C1 -13.5%
C#CCOCCOCCOCCNc1nc(N2CCN(C(=O)[C@H](CCCCN)n3cc(CCC(=O)O)nn3)CC2)nc(N2CCN(C(=O)[C@H](CCCCN)n3cc(CC(C)O)nn3)CC2)n1 (some centres undefined) 1.78%
COc1cc(-c2c(-c3ccc4c(c3)OCO4)noc2C)ccc1F -2.27%
C=CCC1(C#N)C(=S)NC(C)=C(C(=O)OCC)C1c1ccccc1 (centres undefined) -1.45%
CC(C)N1CCC(=NNc2ccc([N+](=O)[O-])cc2S(=O)(=O)N2CCOCC2)CC1 0.15%
Cc1ccc2[nH]cc(CCNC(=O)c3ccc([N+](=O)[O-])cc3)c2c1 9.11%
COc1ccc(N2CCN(C(=O)CNC(=O)c3ccc(C(C)(C)C)cc3)CC2)cc1 3.46%
Cc1ccc(S(=O)(=O)N(CC(=O)Nc2cccc([N+](=O)[O-])c2)Cc2ccc(Cl)cc2)cc1 3.38%
O=C(COc1ccc(-n2cnnn2)cc1)Nc1ccccc1Cl -3.66%
NCC(=O)c1cccc2ccc[n+]([O-])c12 7.2%
COC(=O)c1ccc(C2C3=C(Nc4nnnn42)c2ccccc2OC3)cc1 (centres undefined) -8.44%
Cc1cccc(N(CC(=O)N=Nc2c(O)[nH]c3ccccc23)S(C)(=O)=O)c1C -1.51%
Cc1cccc(C)c1OCC(=O)NC(Cc1c[nH]c2ccccc12)C(=O)O (centres undefined) 0.33%
Cc1ccc(S(=O)(=O)N2CCCCC2)cc1NC(=O)[C@@H]1CCCN1C(=O)c1cccs1 -0.43%
Cc1cc(C)nc(/N=C2\NC(=O)CC(C(=O)O)N2c2ccc(Cl)cc2Cl)n1 (centres undefined) -1.26%
O=C(/C=C/c1cn(-c2ccccc2)nc1-c1ccc2c(c1)OCCO2)NCCCN1CCOCC1 -0.74%
CC1CCCCC1NC(=O)Cn1cnc2c1c(=O)n(C)c(=O)n2C (centres undefined) -0.41%
O=C(N/N=C/c1ccsc1)c1cc(O)cc(O)c1 -11.7%
COc1cc(NC(=O)CCNC(=O)Cn2ccc3ccccc3c2=O)cc(OC)c1OC 1.09%
C[C@@H](C(=O)N1CCNCC1)n1cc(CCC(=O)O)nn1 1.39%
Cc1ccc(C(=O)OCC(=O)NC(=O)Cc2ccccc2)c(O)c1 0.78%
COC(=O)C1(O)CC(C(C)C)=NN1C(=O)c1ccc(Cl)cc1 (centres undefined) -4.26%
COCC(C)NC(=O)CSc1nc2nn(-c3ccccc3)c(=O)c-2c2n1CCCCC2 (centres undefined) -0.39%
CC(C)(C)C(=O)COC(=O)c1cc(S(=O)(=O)N2CCCCC2)ccc1N1CCOCC1 -1.85%
CO[C@@H]1[C@@H](OC(N)=O)[C@@H](O)C(Oc2ccc3c(O)c(NC(=O)c4ccc(O)c(CC=C(C)C)c4)c(=O)oc3c2C)OC1(C)C (some centres undefined) -12.2%
COc1cc(OC)c(C(=O)NNC(=O)c2ccc(NS(=O)(=O)c3cccs3)cc2)cc1OC 0.08%
C#CCOCCOCCOCCNc1nc(N2CCN(C(=O)C([C@@H](C)CC)n3cc(C(N)COC(=O)C(F)(F)F)nn3)CC2)nc(N2CCN(C(=O)[C@H](CCCCN)n3cc(C(N)CC(C)C)nn3)CC2)n1 (some centres undefined) 3.3%
CC(C)=CCc1ccc(O)c(=O)cc1C(C)C -5.18%
CCCCNC(=O)c1ccccc1NC(=O)c1ccccc1N(C)S(C)(=O)=O 0.62%
CCN(CC)S(=O)(=O)c1ccc(NC(=O)c2cccnc2Cl)c(NC(=O)c2cccnc2Cl)c1 -0.78%
COc1ccc([C@H]2[C@H](C(C)=O)N3N=Cc4ccccc4C3C23C(=O)OC(C)(C)OC3=O)cc1 (some centres undefined) 1.26%
CCC1(c2ccccc2)NC(=O)N(CC(=O)Nc2ccccc2C(=O)NC2CCCC2)C1=O (centres undefined) 0.96%
CCOc1cccc(SCc2noc(C(=O)NC(C)C)c2C(=O)O)c1 -0.97%
COc1ccc(OC)c(-c2csc(-c3cccs3)n2)c1 2.35%
Cc1ccc(NN=C2C(=O)OC(C)(C)OC2=O)c(C)c1 -1.21%
CCN(CC(=O)Nc1cc(Cl)ccc1C)C(=O)CSCc1ccccc1 3.04%
O=S(=O)(Nc1ccc(-n2cnnn2)cc1)c1ccc(Cl)cc1 0.42%
COc1cccc(OC)c1C(=O)Nc1sc2c(c1C(N)=O)CCCC2 -0.3%
CC(C)c1ccc(NC(=S)NNc2ccc(Cl)c(C(=O)O)c2)cc1 -0.77%
S=c1[nH]nc(-c2ccncc2)n1/N=C/c1ccccc1Cl -1.38%
